Test results from PubChem BioAssay AID1159580 (chemical genetic matrix, 2015).
Where “and” joins values, the source holds several entries; their conditions need not be identical. Equal entries are not always repeated. Out of some 5,500 compounds screened, about 2,000 (36%) were called active. Inconclusive results (about 18%) are left out. Cut-off read from the data, not from the text of the source: active = normalized growth mostly below about 0.91 (no sharp cut-off); inconclusive = no clear call, values can overlap the other calls; inactive = mostly above about 0.92. This is one part of the list.

Assay: chemical genetic growth profiling, strain panel (AID 1159580);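 note: tested at 20 µM; growth read once vehicle control cultures reached saturation at 30 °C; 1 = growth at the plate median or of vehicle wells; lower values mean less growth of the strain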
Conditions: S. cerevisiae deletion strains, growth OD

Measured: normalized growth

CN1CCc2cc3c(cc2C1O)OCO3 (centres undefined)
inactive: locus YAL021C, strain ccr4, active compounds read low 1.03 | locus YAL026C, strain drs2, active compounds read low 0.986 | locus YAL030W, strain snc1, active compounds read low 0.993 | locus YBL061C, strain skt5, active compounds read low 0.984 | locus YBR009C, strain hhf1, active compounds read low 1.01 | locus YBR021W, strain FUR4, active compounds read low 1.08 | locus YBR023C, strain chs3, active compounds read low 1.01 | locus YBR171W, strain sec66, active compounds read low 0.978 | locus YBR229C, strain ROT2, active compounds read low 0.954 | locus YBR231C, strain swc5, active compounds read low 0.954 | locus YBR279W, strain paf1, active compounds read low 1 | locus YCL011C, strain gbp2, active compounds read low 1.01 | locus YCL016C, strain dcc1, active compounds read low 1.01 | locus YCL029C, strain bik1, active compounds read low 0.982 | locus YCL061C, strain MRC1, active compounds read low 1 | locus YCL069W, strain vba3, active compounds read low 0.988 | locus YCR088W, strain abp1, active compounds read low 0.988 | locus YDL005C, strain med2, active compounds read low 0.992 | locus YDL035C, strain GPR1, active compounds read low 0.993 | locus YDL040C, strain nat1, active compounds read low 0.995 | locus YDL074C, strain BRE1, active compounds read low 1.03 | locus YDL101C, strain DUN1, active compounds read low 0.977 | locus YDL185W, strain tfp1, active compounds read low 0.969 | locus YDL192W, strain arf1, active compounds read low 0.998 | locus YDR001C, strain nth1, active compounds read low 0.994 | locus YDR069C, strain doa4, active compounds read low 0.969 | locus YDR101C, strain arx1, active compounds read low 1.02 | locus YDR137W, strain rgp1, active compounds read low 0.981 | locus YDR150W, strain NUM1, active compounds read low 0.987 | locus YDR159W, strain sac3, active compounds read low 0.946 | locus YDR162C, strain NBP2, active compounds read low 0.943 | locus YDR195W, strain ref2 0.934 | locus YDR297W, strain sur2, active compounds read low 1.01 | locus YDR318W, strain mcm21, active compounds read low 0.978 | locus YDR334W, strain swr1, active compounds read low 0.993 | locus YDR335W, strain msn5, active compounds read low 1.01 | locus YDR388W, active compounds read low 0.956 | locus YDR392W, strain spt3, active compounds read low 0.926 | locus YDR502C, strain sam2, active compounds read low 0.973 | locus YEL003W, strain gim4, active compounds read low 0.966 | locus YEL037C, strain rad23, active compounds read low 1 | locus YEL061C, strain CIN8 (second series), active compounds read low 0.987 | locus YEL061C, strain CIN8, active compounds read low 0.99 | locus YER015W, strain faa2, active compounds read low 0.996 | locus YER016W, strain bim1, active compounds read low 0.986 | locus YER110C, active compounds read low 0.977 | locus YER111C, strain swi4, active compounds read low 0.992 | locus YER155C, strain BEM2 (second series), active compounds read low 0.962 | locus YER155C, strain BEM2, active compounds read low 0.984 | locus YER167W, strain BCK2, active compounds read low 0.986 | locus YFR010W, strain ubp6, active compounds read low 0.979 | locus YGL078C, strain dbp3, active compounds read low 0.995 | locus YGL086W, strain mad1, active compounds read low 1.05 | locus YGL167C, strain pmr1, active compounds read low 0.989 | locus YGL173C, strain kem1, active compounds read low 0.994 | locus YGL227W, strain vid30, active compounds read low 0.986 | locus YGL240W, strain doc1, active compounds read low 0.957 | locus YGL248W, strain PDE1, active compounds read low 0.974 | locus YGL253W, strain hxk2, active compounds read low 0.988 | locus YGR135W, strain pre9, active compounds read low 0.966 | locus YGR252W, strain gcn5, active compounds read low 0.95 | locus YHR013C, strain ard1, active compounds read low 0.995 | locus YHR027C, strain rpn1, active compounds read low 0.991 | locus YHR030C, strain SLT2, active compounds read low 0.992 and 1.09 | locus YHR079C, strain IRE1 (second series), active compounds read low 0.978 | locus YHR079C, strain IRE1, active compounds read low 1.1 | locus YHR094C, strain hxt1, active compounds read low 0.968 | locus YHR129C, strain ARP1, active compounds read low 0.99 | locus YHR142W, strain chs7, active compounds read low 1.01 | locus YHR200W, strain rpn10, active compounds read low 0.964 | locus YIL066C, strain RNR3, active compounds read low 0.989 | locus YIL073C, strain SPO22, active compounds read low 0.988 | locus YIL125W, strain kgd1, active compounds read low 0.988 | locus YIR030C, strain dcg1, active compounds read low 0.977 | locus YJL092W, strain hpr5, active compounds read low 1 | locus YJL095W, strain BCK1 (second series), active compounds read low 1.01 | locus YJL095W, strain BCK1, active compounds read low 0.953 and 1.06 | locus YJL115W, strain asf1, active compounds read low 0.994 | locus YJL129C, strain trk1, active compounds read low 0.979 | locus YJL134W, strain LCB3, active compounds read low 0.989 | locus YJL154C, strain vps35, active compounds read low 0.989 | locus YJL164C, strain tpk1, active compounds read low 1 | locus YJL166W, strain qcr8, active compounds read low 0.98 | locus YJL168C, strain set2, active compounds read low 0.989 | locus YJL187C, strain SWE1 (second series), active compounds read low 0.974 | locus YJL187C, strain SWE1, active compounds read low 0.995 | locus YJR043C, strain POL32, active compounds read low 0.975 | locus YJR066W, strain TOR1, active compounds read low 0.999 | locus YJR075W, strain HOC1, active compounds read low 0.976 | locus YKL009W, strain mrt4, active compounds read low 0.964 | locus YKL068W, active compounds read low 0.989 | locus YKL085W, strain MDH1 (second series), active compounds read low 0.974 | locus YKL085W, strain MDH1, active compounds read low 0.974 | locus YKL160W, strain elf1, active compounds read low 0.996 | locus YKR001C, strain vps1, active compounds read low 0.998 | locus YKR026C, strain gcn3, active compounds read low 0.978 | locus YKR091W, strain srl3, active compounds read low 0.992 | locus YLL001W, strain dnm1, active compounds read low 0.983 | locus YLL026W, active compounds read low 0.998 | locus YLL041C, strain sdh2, active compounds read low 0.999 | locus YLR027C, strain aat2, active compounds read low 0.995 | locus YLR039C, strain RIC1, active compounds read low 0.928 | locus YLR058C, strain SHM2, active compounds read low 0.969 | locus YLR102C, strain apc9, active compounds read low 0.98 | locus YLR113W, strain HOG1, active compounds read low 1.07 | locus YLR221C, strain rsa3, active compounds read low 1 | locus YLR258W, strain gsy2, active compounds read low 1.01 | locus YLR262C, strain YPT6 (second series), active compounds read low 1.01 | locus YLR262C, strain YPT6, active compounds read low 0.911 | locus YLR268W, strain sec22, active compounds read low 1 | locus YLR320W, strain mms22, active compounds read low 0.985 | locus YLR330W, strain CHS5, active compounds read low 0.991 | locus YLR342W, strain FKS1 (second series), active compounds read low 1.04 | locus YLR342W, strain FKS1, active compounds read low 0.999 | locus YLR357W, strain rsc2, active compounds read low 0.977 | locus YLR370C, strain arc18, active compounds read low 1 | locus YLR371W, strain rom2, active compounds read low 0.985 | locus YLR384C, strain iki3, active compounds read low 0.981 | locus YLR418C, strain cdc73, active compounds read low 0.95 | locus YML016C, strain PPZ1, active compounds read low 0.992 | locus YML032C, strain rad52, active compounds read low 0.974 | locus YML120C, strain ndi1, active compounds read low 0.995 | locus YML124C, strain tub3, active compounds read low 0.983 | locus YMR058W, strain fet3, active compounds read low 1.01 | locus YMR078C, strain ctf18, active compounds read low 0.984 | locus YMR125W, strain sto1, active compounds read low 0.987 | locus YMR129W, active compounds read low 0.987 | locus YMR205C, strain PFK2, active compounds read low 0.996 | locus YMR223W, strain ubp8, active compounds read low 0.956 | locus YMR231W, strain pep5, active compounds read low 0.979 | locus YMR263W, strain SAP30, active compounds read low 0.981 | locus YMR307W, strain GAS1, active compounds read low 0.951 | locus YNL067W, strain RPL9B, active compounds read low 0.97 | locus YNL071W, strain lat1, active compounds read low 1 | locus YNL153C, strain GIM3, active compounds read low 0.968 | locus YNL183C, strain NPR1, active compounds read low 0.999 | locus YNL209W, strain ssb2, active compounds read low 1 | locus YNL233W, strain BNI4, active compounds read low 0.998 | locus YNL248C, strain rpa49, active compounds read low 1 | locus YNL250W, strain rad50, active compounds read low 0.988 | locus YNL271C, strain bni1, active compounds read low 0.982 | locus YNL298W, strain CLA4, active compounds read low 0.956 | locus YNL307C, strain MCK1, active compounds read low 0.988 | locus YNL322C, strain KRE1 (second series), active compounds read low 1 | locus YNR049C, strain mso1, active compounds read low 1 | locus YNR052C, strain pop2, active compounds read low 0.982 | locus YOL012C, strain htz1 1.7 | locus YOL147C, strain pex11, active compounds read low 0.986 | locus YOR001W, strain rrp6, active compounds read low 0.961 | locus YOR061W, strain CKA2, active compounds read low 0.969 | locus YOR069W, strain VPS5, active compounds read low 0.994 | locus YOR070C, strain gyp1, active compounds read low 0.993 | locus YOR080W, strain dia2, active compounds read low 0.977 | locus YOR083W, strain WHI5, active compounds read low 1.01 | locus YOR106W, strain vam3, active compounds read low 1.01 | locus YOR136W, strain idh2, active compounds read low 0.989 | locus YOR144C, strain elg1, active compounds read low 0.977 | locus YOR184W, strain ser1, active compounds read low 0.959 | locus YOR231W, strain MKK1, active compounds read low 1.09 | locus YOR265W, strain rbl2, active compounds read low 1.01 | locus YOR270C, strain vph1, active compounds read low 0.995 | locus YOR290C, strain snf2, active compounds read low 1.04 | locus YOR316C, strain cot1, active compounds read low 0.979 | locus YPL051W, strain arl3, active compounds read low 0.994 | locus YPL078C, strain atp4, active compounds read low 1.01 | locus YPL106C, strain sse1, active compounds read low 0.994 | locus YPL240C, strain hsp82, active compounds read low 0.99 | locus YPL241C, strain CIN2, active compounds read low 0.988 | locus YPL256C, strain CLN2, active compounds read low 1.08 | locus YPR119W, strain clb2, active compounds read low 0.982 | locus YPR141C, strain kar3, active compounds read low 0.978 | locus YPR163C, strain tif3, active compounds read low 0.987 | locus YPR167C, strain met16, active compounds read low 0.99 | strain wtn01, active compounds read low 1.04
